In PubChem BioAssay (NCI) one finds growth data, which are given here for 15 compounds.

Among the test systems are HT29 colon; SNB-75 CNS; SNB-19 CNS; U251 CNS; PC-3 prostate; UACC-62 melanoma; SK-MEL-28 melanoma; LOX IMVI melanoma; SK-MEL-2 melanoma; SK-MEL-5 melanoma.
Test in all cases: NCI-60 one-dose screen, 48 h (100 = growth as untreated, 0 = no growth, -100 = all killed)
What all share (settings): 10 µM unless noted

Compounds without any hit were thinned out: in the full panel of roughly 83,000, 20% have a hit.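 How to read the values: 0–100, growth inhibition (40 = 60% inhibited); 0, no net growth; -100 to 0, cell death (-40 = 40% of starting cells died; -100 = all dead).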 Unmarked numbers belong to inactive results. Active and inactive are the calls of the source. Rule for the calls: active = growth percent below 10; inactive = the rest.

Turning to `CN1CCN(CC(=O)Nc2nc3c(s2)Nc2cc(Cl)c(Cl)cc2NC3=O)CC1`, the growth was 99.1% in the assay with HT29 colon; 96.3% in the assay on SNB-75 CNS; 104% with SNB-19 CNS; 95% in the assay with U251 CNS; 97.7% in the assay with PC-3 prostate; 109% with UACC-62 melanoma. Further, the growth in the assay with SK-MEL-28 melanoma is 111%.

In the case of `CC12CCCCC1C(C(N)=O)C(=O)O2` (centres undefined), the growth in the assay with HT29 colon was 112%; with SNB-75 CNS, 96.1%; with SNB-19 CNS, 100%; in the assay on U251 CNS it was 104%; with PC-3 prostate, 101%; in the assay with UACC-62 melanoma, 98.8%. The growth was 96.4% in the assay with LOX IMVI melanoma, 105% with SK-MEL-28 melanoma and 104% in the assay on SK-MEL-2 melanoma.

Regarding `Clc1cc(Cl)c(OCC#CI)cc1Cl`, the growth was 10.4% in the assay on HT29 colon; 87.6% in the assay with SNB-75 CNS; 108% in the assay on SNB-19 CNS; 78.9% in the assay on U251 CNS; 75.6% in the assay on PC-3 prostate; 62.8% in the assay on UACC-62 melanoma. Besides, the figures for the growth in the assay with LOX IMVI melanoma, with SK-MEL-28 melanoma and with SK-MEL-2 melanoma were -56% (active), 17.2% and 75.8%, respectively.

Consider `C[C@@H]1CC[C@H]2[C@@H](C)C(O)O[C@@H]3O[C@]4(C)CC[C@@H]1[C@]32OO4` (some centres undefined), for which the growth in the assay with HT29 colon was 17.7%; in the assay with SNB-75 CNS it was 52.5%; in the assay with SNB-19 CNS it was 57.7%; in the assay on U251 CNS, 25.5%; in the assay with PC-3 prostate, 15.1%; in the assay with UACC-62 melanoma it was 31%. In addition, the growth is 11.7% in the assay with LOX IMVI melanoma, 78% in the assay on SK-MEL-28 melanoma and 27% in the assay on SK-MEL-2 melanoma.

As for `CCOc1nc(-c2ccccc2)cc2c(O)c(C(=O)n3nc(C)cc3C)[nH]c(=O)c12`, the growth is 104% in the assay with HT29 colon; 94.4% with SNB-75 CNS; 102% in the assay on SNB-19 CNS; 99.5% with U251 CNS; 101% in the assay on PC-3 prostate; 110% in the assay with UACC-62 melanoma. The growth in the assay with SK-MEL-28 melanoma is 109%.

For `O=C1CN(CO)C(=O)CN1CO`, the growth in the assay on HT29 colon was 109%; in the assay on SNB-75 CNS, 94.2%; in the assay with SNB-19 CNS, 101%; with U251 CNS, 100%; with PC-3 prostate, 95.4%; in the assay with UACC-62 melanoma, 98.3%. Besides, the growth with LOX IMVI melanoma was 99.7%; with SK-MEL-28 melanoma it was 112%; with SK-MEL-2 melanoma, 121%.

Regarding `CCOc1nc(-c2ccccc2)cc2c(O)c(-c3nnco3)[nH]c(=O)c12`, the growth in the assay with HT29 colon is 69%; in the assay on SNB-75 CNS it was 55.2%; in the assay on SNB-19 CNS, 72.1%; in the assay on U251 CNS, 32.7%; in the assay on PC-3 prostate, 43.4%; in the assay on UACC-62 melanoma it was 56.9%. The growth in the assay on SK-MEL-28 melanoma is 76.1%.

For the compound `C=CCCCCCCCCC(=O)[O][Sn]([CH2]CCC)([CH2]CCC)[CH2]CCC`, the growth in the assay with HT29 colon is -76.3% (active); in the assay with SNB-75 CNS it was -98.2% (active); with SNB-19 CNS it was -79.2% (active); in the assay on U251 CNS, -74% (active); in the assay with PC-3 prostate, -93.5% (active); with UACC-62 melanoma, -90.4% (active). In addition, the values for the growth with LOX IMVI melanoma, in the assay on SK-MEL-28 melanoma and with SK-MEL-2 melanoma were -90.9% (active), -93.5% (active) and -71.2% (active), respectively.

On to `N=c1ccn2c(n1)O[C@@H]1[C@@H](O)[C@H](CO)O[C@@H]12`, for which the growth with HT29 colon was 54.2%; in the assay on SNB-75 CNS, 82.8%; in the assay with SNB-19 CNS, 64.8%; in the assay on U251 CNS it was 52.2%; in the assay on PC-3 prostate, 57.9%; in the assay with UACC-62 melanoma it was 81.2%. Besides, the growth in the assay on LOX IMVI melanoma was 67.9%; in the assay on SK-MEL-28 melanoma, 69.9%; in the assay on SK-MEL-2 melanoma it was 82.7%.

As for `CC(=O)O[C@H]1C(=O)[C@@]2(C)C([C@H](OC(=O)c3ccccc3)[C@]3(O)C[C@H](OC(=O)[C@H](O)[C@@H](NC(=O)c4ccccc4)c4ccccc4)C(C)=C1C3(C)C)[C@]1(OC(C)=O)CO[C@@H]1C[C@@H]2O` (some centres undefined), the growth in the assay on HT29 colon was 3.07% (active); in the assay on SNB-75 CNS it was -19% (active); in the assay with SNB-19 CNS, 36.2%; in the assay on U251 CNS it was 13.5%; in the assay on PC-3 prostate, 19.7%; in the assay on UACC-62 melanoma, 42.5%. Also, the growth is 44.3% in the assay with LOX IMVI melanoma, 57.5% in the assay on SK-MEL-28 melanoma and -5.52% (active) in the assay with SK-MEL-2 melanoma.

With `O=C1C(Cl)=C(N=Nc2c(Cl)c(O)c3ccccc3c2O)C(=O)c2ccccc21`, the growth is 76.3% in the assay on HT29 colon; 85.8% in the assay on SNB-75 CNS; 66.3% in the assay on SNB-19 CNS; 53.3% in the assay with U251 CNS; 53.1% in the assay on SK-MEL-5 melanoma; 5.34% (active) in the assay with UACC-62 melanoma. Moreover, the growth was 43% in the assay with LOX IMVI melanoma and 67.3% in the assay on SK-MEL-28 melanoma.

Turning to `C/C(=C\CCc1ccoc1)CC/C=C(\C)CCCN1CCC(CO)CC1`, the growth in the assay on HT29 colon is 6.48% (active); in the assay on SNB-75 CNS, 36.4%; in the assay on SNB-19 CNS, 76.2%; with U251 CNS, 40%; in the assay on PC-3 prostate it was 57.8%; in the assay on UACC-62 melanoma, -63.3% (active). For the same compound, in the assay with SK-MEL-28 melanoma, the growth was 56.3%.

For the compound `CCOC(=O)c1c(C)nc(C)c(C(=O)OCC)c1-c1cccnc1`, the growth was 96.5% in the assay with HT29 colon; 81.7% in the assay on SNB-75 CNS; 96.1% in the assay on SNB-19 CNS; 94.1% in the assay on U251 CNS; 97.5% with SK-MEL-5 melanoma; 105% with UACC-62 melanoma. Moreover, the growth is 96.1% in the assay with LOX IMVI melanoma and 119% in the assay with SK-MEL-28 melanoma.

For the compound `NC(=O)c1ccccc1NC(=O)c1ccccc1Cl`, the growth in the assay on HT29 colon is 118%; with SNB-75 CNS, 92.8%; in the assay with SNB-19 CNS, 98.4%; with U251 CNS, 106%; in the assay with SK-MEL-5 melanoma it was 106%; in the assay on UACC-62 melanoma, 97.4%. The growth with LOX IMVI melanoma was 106%; in the assay on SK-MEL-28 melanoma, 112%; in the assay with SK-MEL-2 melanoma, 129%.

In the case of `Cc1nn(-c2ccccc2)c2c1oc(=O)c1cc(Cl)ccc12`, the growth was 101% with HT29 colon; 83.7% in the assay on SNB-75 CNS; 99.2% in the assay with SNB-19 CNS; 105% in the assay with U251 CNS; 110% in the assay with SK-MEL-5 melanoma; 92.3% with UACC-62 melanoma. Moreover, the growth was 105% with LOX IMVI melanoma and 140% with SK-MEL-28 melanoma.
